Measurements reported in PubChem BioAssay AID1159580 (chemical genetic matrix, 2015).
Hit rate of the full screen: of about 5,500 compounds, about 2,000 (36%) were called active. About 18% were inconclusive and are not listed. Rule as the data show it: active = normalized growth mostly below about 0.91 (no sharp cut-off); inconclusive = no clear call, values can overlap the other calls; inactive = mostly above about 0.92. The list shows a part of the results.

Experiment: chemical genetic growth profiling, strain panel (AID 1159580);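 also: tested at 20 µM; growth read once vehicle control cultures reached saturation at 30 °C; 1 = growth at the plate median or of vehicle wells; lower values mean less growth of the strain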
Details: growth OD

Measured: normalized growth

CN(C)CCc1c[nH]c2ccc(CS(=O)(=O)N3CCCC3)cc12
inactive: S. cerevisiae deletion strains, locus YJR075W, strain HOC1, active compounds read low 1 | S. cerevisiae deletion strains, locus YKL009W, strain mrt4, active compounds read low 0.992 | S. cerevisiae deletion strains, locus YKL068W, active compounds read low 0.987 | S. cerevisiae deletion strains, locus YKL085W, strain MDH1 (second series), active compounds read low 0.983 | S. cerevisiae deletion strains, locus YKL085W, strain MDH1, active compounds read low 0.983 | S. cerevisiae deletion strains, locus YKL160W, strain elf1, active compounds read low 1.03 | S. cerevisiae deletion strains, locus YKL190W, strain CNB1, active compounds read low 1 | S. cerevisiae deletion strains, locus YKR001C, strain vps1, active compounds read low 0.988 | S. cerevisiae deletion strains, locus YKR026C, strain gcn3, active compounds read low 0.976 | S. cerevisiae deletion strains, locus YKR091W, strain srl3, active compounds read low 1.01 | S. cerevisiae deletion strains, locus YLL001W, strain dnm1, active compounds read low 0.971 | S. cerevisiae deletion strains, locus YLL026W, active compounds read low 0.98 | S. cerevisiae deletion strains, locus YLL041C, strain sdh2, active compounds read low 1 | S. cerevisiae deletion strains, locus YLR027C, strain aat2, active compounds read low 0.997 | S. cerevisiae deletion strains, locus YLR039C, strain RIC1, active compounds read low 0.971 | S. cerevisiae deletion strains, locus YLR058C, strain SHM2, active compounds read low 0.991 | S. cerevisiae deletion strains, locus YLR102C, strain apc9, active compounds read low 0.995 | S. cerevisiae deletion strains, locus YLR113W, strain HOG1, active compounds read low 0.979 | S. cerevisiae deletion strains, locus YLR221C, strain rsa3, active compounds read low 0.96 | S. cerevisiae deletion strains, locus YLR258W, strain gsy2, active compounds read low 1 | S. cerevisiae deletion strains, locus YLR262C, strain YPT6 (second series), active compounds read low 1 | S. cerevisiae deletion strains, locus YLR262C, strain YPT6, active compounds read low 0.968 | S. cerevisiae deletion strains, locus YLR268W, strain sec22, active compounds read low 0.971 | S. cerevisiae deletion strains, locus YLR320W, strain mms22, active compounds read low 0.945 | S. cerevisiae deletion strains, locus YLR330W, strain CHS5, active compounds read low 0.988 | S. cerevisiae deletion strains, locus YLR342W, strain FKS1 (second series), active compounds read low 1.02 | S. cerevisiae deletion strains, locus YLR342W, strain FKS1, active compounds read low 1.01 | S. cerevisiae deletion strains, locus YLR357W, strain rsc2, active compounds read low 1.01 | S. cerevisiae deletion strains, locus YLR370C, strain arc18, active compounds read low 0.992 | S. cerevisiae deletion strains, locus YLR371W, strain rom2, active compounds read low 0.983 | S. cerevisiae deletion strains, locus YLR384C, strain iki3, active compounds read low 0.983 | S. cerevisiae deletion strains, locus YLR418C, strain cdc73, active compounds read low 0.959 | S. cerevisiae deletion strains, locus YML016C, strain PPZ1, active compounds read low 0.987 | S. cerevisiae deletion strains, locus YML032C, strain rad52, active compounds read low 0.99 | S. cerevisiae deletion strains, locus YML120C, strain ndi1, active compounds read low 0.972 | S. cerevisiae deletion strains, locus YML124C, strain tub3, active compounds read low 0.979 | S. cerevisiae deletion strains, locus YMR058W, strain fet3, active compounds read low 0.976 | S. cerevisiae deletion strains, locus YMR078C, strain ctf18, active compounds read low 0.986 | S. cerevisiae deletion strains, locus YMR125W, strain sto1, active compounds read low 0.999 | S. cerevisiae deletion strains, locus YMR129W, active compounds read low 0.98 | S. cerevisiae deletion strains, locus YMR205C, strain PFK2, active compounds read low 0.967 | S. cerevisiae deletion strains, locus YMR223W, strain ubp8, active compounds read low 0.996 | S. cerevisiae deletion strains, locus YMR231W, strain pep5, active compounds read low 0.991 | S. cerevisiae deletion strains, locus YMR263W, strain SAP30, active compounds read low 1.01 | S. cerevisiae deletion strains, locus YMR307W, strain GAS1, active compounds read low 0.994 | S. cerevisiae deletion strains, locus YNL067W, strain RPL9B, active compounds read low 1.03 | S. cerevisiae deletion strains, locus YNL071W, strain lat1, active compounds read low 0.985 | S. cerevisiae deletion strains, locus YNL128W, strain TEP1, active compounds read low 1 | S. cerevisiae deletion strains, locus YNL153C, strain GIM3, active compounds read low 0.995 | S. cerevisiae deletion strains, locus YNL183C, strain NPR1, active compounds read low 0.926 | S. cerevisiae deletion strains, locus YNL209W, strain ssb2, active compounds read low 0.974 | S. cerevisiae deletion strains, locus YNL233W, strain BNI4, active compounds read low 0.988 | S. cerevisiae deletion strains, locus YNL248C, strain rpa49, active compounds read low 1.03 | S. cerevisiae deletion strains, locus YNL250W, strain rad50, active compounds read low 0.986 | S. cerevisiae deletion strains, locus YNL271C, strain bni1, active compounds read low 0.984 | S. cerevisiae deletion strains, locus YNL298W, strain CLA4, active compounds read low 0.981 | S. cerevisiae deletion strains, locus YNL307C, strain MCK1, active compounds read low 0.985 | S. cerevisiae deletion strains, locus YNL322C, strain KRE1 (second series), active compounds read low 1.02 | S. cerevisiae deletion strains, locus YNL322C, strain KRE1, active compounds read low 0.999 | S. cerevisiae deletion strains, locus YNR049C, strain mso1, active compounds read low 0.997 | S. cerevisiae deletion strains, locus YNR052C, strain pop2, active compounds read low 0.992 | S. cerevisiae deletion strains, locus YOL006C, strain TOP1, active compounds read low 0.959 | S. cerevisiae deletion strains, locus YOL012C, strain htz1 0.726 | S. cerevisiae deletion strains, locus YOL147C, strain pex11, active compounds read low 0.995 | S. cerevisiae deletion strains, locus YOR001W, strain rrp6, active compounds read low 0.938 | S. cerevisiae deletion strains, locus YOR061W, strain CKA2, active compounds read low 0.994 | S. cerevisiae deletion strains, locus YOR069W, strain VPS5, active compounds read low 0.992 | S. cerevisiae deletion strains, locus YOR070C, strain gyp1, active compounds read low 1 | S. cerevisiae deletion strains, locus YOR080W, strain dia2, active compounds read low 1 | S. cerevisiae deletion strains, locus YOR083W, strain WHI5, active compounds read low 1 | S. cerevisiae deletion strains, locus YOR106W, strain vam3, active compounds read low 1.04 | S. cerevisiae deletion strains, locus YOR136W, strain idh2, active compounds read low 0.983 | S. cerevisiae deletion strains, locus YOR144C, strain elg1, active compounds read low 0.981 | S. cerevisiae deletion strains, locus YOR184W, strain ser1, active compounds read low 0.989 | S. cerevisiae deletion strains, locus YOR231W, strain MKK1, active compounds read low 0.957 | S. cerevisiae deletion strains, locus YOR265W, strain rbl2, active compounds read low 0.99 | S. cerevisiae deletion strains, locus YOR270C, strain vph1, active compounds read low 0.945 | S. cerevisiae deletion strains, locus YOR290C, strain snf2, active compounds read low 1.02 | S. cerevisiae deletion strains, locus YOR316C, strain cot1, active compounds read low 0.989 | S. cerevisiae deletion strains, locus YPL051W, strain arl3, active compounds read low 1.02 | S. cerevisiae deletion strains, locus YPL055C, strain LGE1, active compounds read low 1.02 | S. cerevisiae deletion strains, locus YPL078C, strain atp4, active compounds read low 1.02 | S. cerevisiae deletion strains, locus YPL106C, strain sse1, active compounds read low 1.02 | S. cerevisiae deletion strains, locus YPL240C, strain hsp82, active compounds read low 0.985 | S. cerevisiae deletion strains, locus YPL241C, strain CIN2, active compounds read low 1.03 | S. cerevisiae deletion strains, locus YPL256C, strain CLN2, active compounds read low 0.959 | S. cerevisiae deletion strains, locus YPR119W, strain clb2, active compounds read low 0.994 | S. cerevisiae deletion strains, locus YPR141C, strain kar3, active compounds read low 0.983 | S. cerevisiae deletion strains, locus YPR163C, strain tif3, active compounds read low 0.985 | S. cerevisiae deletion strains, locus YPR167C, strain met16, active compounds read low 0.982 | S. cerevisiae deletion strains, strain wtn01, active compounds read low 0.99 | S. cerevisiae strains, strain wild type, active compounds read low 1.02
